Source: PubChem
HT1080NT lethal – kills 2HG-producing HT-1080-NT fibrosarcoma cells; HT-1080-NT fibrosarcoma viability, CellTiter-Glo ATP luminescence, 48 h; Potency, µM (series often up to 46.1 µM), inactives show at the highest dose activity, negative = less viability, hits mostly cytotoxic; 360,000 compounds, 1.6% hits; AID 686970;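 also: NT is the 2HG producing partner of a matched IDH1 knockdown line; 0% = DMSO-treated cells and -100% = media-only wells without cells; nearly all actives have a fitted effect of over 55% in size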
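Luminescent CellTiter-Glo readout after 48 hours of compound exposure at 37 degrees C defined viability of HT-1080-NT cells. Activity was normalized to DMSO wells and cell-free media wells; concentration-response curves were fitted and assigned curve classes.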
KB-3-1 cytotox – KB-3-1 parental cell cytotoxicity; AID 1347075; KB-3-1 viability, CellTiter-Glo ATP luminescence, 72 h; 400,000 compounds, 1.4% hits; Potency, µM (titrated, usually from 46.1 µM), actives largely listed as cytotoxic; also: % is scaled to controls: 0 for no effect and ±100 for the full control effect; nearly all actives have a fitted effect of over 60% in size
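KB-3-1 cells, DMEM (no phenol red) + 10% FBS; compound by pin transfer, 72 h, 37 °C. Readout: CellTiter-Glo luminescence after 10 min. Data normalized, curve-fitted.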
KB-V1 MDR tox – KB-V1 MDR subline cytotoxicity; KB-V1 MDR cells viability, CellTiter-Glo, 72 h; Potency, µM (titrated, usually from 46.1 µM), hits mostly cytotoxic; 400,000 compounds, 3.4% hits; also: % is scaled to controls: 0 for no effect and ±100 for the full control effect; nearly all actives have a fitted effect of over 60% in size
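Compound-treated KB-V1 multidrug-resistant cells, 72 h, 37 degrees C; viability by CellTiter-Glo. Fitted qHTS curves give the values.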
HT1080 IDH1KD tx – kills HT-1080 cells with IDH1 knockdown; Potency, µM (top dose mostly 46.1 µM), inactives show top-dose activity, negative = toxicity, hits mostly cytotoxic; HT-1080 IDH1 knockdown viability, ATP luminescence, 48 h; AID 686971; 360,000 compounds, 2% hits;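 also: 0% = DMSO wells and -100% = cell-free medium wells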
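Knockdown cells (IDH1KD HT-1080) received compounds 2 h after plating at 750 cells/well and were kept 48 h at 37 °C in 5% FBS RPMI. A CellTiter-Glo luminescence read gave % activity for curve fitting.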
MCF10A rerep – induces DNA re-replication in MCF 10a normal breast cells. MCF 10A DNA re-replication, Hoechst nuclear intensity, 48 h. Potency, µM (top dose mostly 46.1 µM), inactives show top-dose activity, positive = re-replication, usual class: activators. 350,000 compounds, 2.9% hits. AID 624296; also: % of control where 0% means no effect; nearly all actives have a fitted effect of over 50% in size
SW480 rerep – induces DNA re-replication in SW480 colon adenocarcinoma cells | SW480 DNA re-replication, Hoechst DNA content imaging, 48 h | Potency, µM (titrated, usually from 46.1 µM), for inactives: at the top dose re-replication activation, hits mostly activators | 340,000 compounds, 1.8% hits | AID 624297; also: % of control where 0% means no effect; nearly all actives have a fitted effect of over 55% in size
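Readout is total intensity of Hoechst-stained nuclei, excited at 405 nm and collected at 500-530 nm. Compound treatment lasted 48 hr at 37 C in 5% CO2 before staining.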
* hit, by the source's call; i = inactive; ? = inconclusive; · = no result given; ! = not confirmed by another sample; [ ] = dose if it differs, or a comment. The list is not random: actives were taken first. Their share in the collection is about 8%. Calls follow the shape of the dose curve; as a rule, active = well fitted curve in the direction sought with a large enough effect; inconclusive = small, poorly fitted or top-dose-only effect, or another doubt; inactive = no such curve, though single readings can be large; an effect the other way counts as inactive or inconclusive. Potency is read from the fitted curve at half-maximal effect.

SMILES	HT1080NT lethal	KB-3-1 cytotox	KB-V1 MDR tox	HT1080 IDH1KD tx	MCF10A rerep	SW480 rerep
COc1ccc(-c2cc(C(F)F)nn2-c2ccc(S(N)(=O)=O)cc2)cc1F	·	·	·	·	-3%	1%
O=C(c1ccccc1)c1ccc(Cn2cc(-c3ccccc3)nn2)cc1	-9%	?	0.65µM*!	-15%	10%	0%
CCOC(=O)C1CCCN(c2ncnc3c2cnn3-c2ccc(Cl)cc2)C1 (stereo not drawn)	11%	i	13µM*	?	?	-9%
Cc1[nH][nH]c(=O)c1C(c1c(C)[nH][nH]c1=O)c1cn(Cc2ccccc2Cl)c2ccccc12	?	7.3µM*	18µM*	18µM*	6.5µM*	16µM*
COCC(=O)N/N=C\c1cccc(OC)c1OC/C=C/c1ccccc1	-25%	?	i	-30%	11%	16µM*
Cc1ccc(NC(=O)c2cnc(N3CCCCC3)c3ccccc23)c(C)c1	·	i	i	·	·	·
COc1cccc2cc(-c3nc(Nc4cccc(C)c4)sc3C)c(=O)oc12	·	i	i	·	·	·
CCOc1ccccc1N(CC)C(=O)c1cc2c(=O)[nH]c3ccc(C)cc3c2s1	·	i	i	·	·	·
FC(F)(F)c1cc(CCN2CCNC[C@@H]2c2ccccc2)cc(C(F)(F)F)c1	0%	i	i	-12%	-15%	-60%
Cc1ccc[n+](CC(=O)Nc2ccc([N+](=O)[O-])cc2)c1	-14%	i	i	16µM*	0%	?
O=S1(=O)c2ccccc2N(Cc2cccc(Cl)c2)c2ccccc21	·	i	i	·	·	·
COc1ccc(NC(=O)CCc2nnc3n(C)c(=O)c4sccc4n23)cc1Cl	·	i	i	·	·	·
Cc1ccc(C)c(N(CC(=O)Nc2cc(Cl)ccc2Oc2ccccc2)S(C)(=O)=O)c1	-14%	?	21µM*	-7%	7%	2%
O=C1C=C(Nc2ccc(O)cc2)C(=O)c2ccccc21	26µM*	?	?	21µM*	?	?
CNC(=O)CSc1nnc(-c2ccccn2)n1Cc1ccco1	2%	i	i	1%	5%	1%
COc1ccc(F)cc1-c1cc(NC(C)=O)c2ncc(-c3cc(OC)c(OC)c(OC)c3)n2c1	?	7.3µM*	i	-2%	·	·
Cc1ccccc1OCC(O)Cn1c(NCc2ccco2)nc2c1c(=O)n(C)c(=O)n2C (stereo not drawn)	-22%	i	?	0%	15%	1%
Cc1ccc(NC(=O)c2cccc3c(=O)c4c([nH]c23)CCCC4)c(C)c1	·	?	i	·	·	·
CCNC(=S)NNC(=O)c1csc(CC)c1	-7%	?	i	2%	5%	-1%
CSc1nc(-c2ccccc2)nc2c1COC(C)(C)C2	-19%	i	i	-19%	?	5%[9.22 µM]
CN(C)CCCN(C(=O)c1ccc([N+](=O)[O-])o1)c1nc2cc3c(cc2s1)OCO3	-2%	i	i	-8%	4%	12µM*
COc1ccc(NC(=O)c2sc3nc(C)cc(C)c3c2N)c(OC)c1	12%	i	i	24%	?	15µM*
O=C(Nc1ccccc1C(F)(F)F)c1noc2c1CCCCC2	·	i	i	·	·	·
COc1ccc2[nH]c(C)cc2c1	·	i	i	·	·	·
CCOc1cc(CNCCO)cc(Br)c1OCc1ccccc1	21µM*	?	?	?	15%	?
SMILES	HT1080NT lethal	KB-3-1 cytotox	KB-V1 MDR tox	HT1080 IDH1KD tx	MCF10A rerep	SW480 rerep
Cn1c(SCc2ccc(Br)cc2)nc2c(c1=O)SCC2	-1%	21µM*	21µM*	-7%	15%	-9%
COc1ccc(NC(=O)CCN2CCN(S(=O)(=O)c3cc(Cl)ccc3Cl)CC2)cc1	6%	i	i	0%	-25%	12%
Cc1ccc(Nc2nc3ccc(C)cc3nc2-n2nc(C)cc2C)c(C)c1	·	i	i	·	·	·
O=[N+]([O-])c1ccc(NC(=S)N2CCc3ccccc3C2)cc1	-4%	i	23µM*	7%	8%	-66%
O=C(NCc1ccc2c(c1)OCO2)c1ccc(Br)cc1	-20%	i	i	-2%	0%	-1%
COc1ccc(C2Nc3ccccc3C(=O)N2Cc2ccccc2)cc1CSc1ccccn1 (stereo not drawn)	0%	i	4.6µM*	6%	14%	-5%
COc1ccc(-c2cnc(SCC(=O)Nc3ccc4c(c3)OCO4)n2Cc2ccco2)cc1	?	i	i	-21%	?	-2%
CC(C)Sc1nc(N2CCOCC2)c2c(c1C#N)CC(C)(C)SC2	-2%	?	6.5µM*	-3%	?	-6%
CCc1nnc2c3ccccc3nc(N3CCN(c4cc(C)ccc4C)CC3)n12	·	?	i	·	·	·
CCOC(=O)c1c2ccc(OCC(=O)N/N=C/c3ccc(C)cc3)cc2n2ccccc12	12%	?	?	18%	2.6µM*	?
CC1=CC(C)(C)NC(=S)N1c1ccc([N+](=O)[O-])cc1	-27%	i	i	?	-25%	-10%
Cc1nn(C)c(C)c1S(=O)(=O)N(CC(=O)NCCc1ccccc1)c1ccc(C(C)C)cc1	·	i	i	·	·	·
Cc1ccc(NC(=S)/N=C(\N)Nc2nc(C)c3ccccc3n2)cc1C	-3%	?	?	-22%	12%	1%
COc1ccc(-c2noc(COc3cc(C)c(Br)c(C)c3)n2)cc1OC	·	i	i	·	·	·
COc1ccc(Sc2nc(-c3ccccn3)ncc2OC)cc1	?	i	?	?	?	9.2µM*
COc1ccccc1C(=O)Nc1ccc(S(=O)(=O)N2CCc3ccccc32)cc1	2%	i	?	1%	7%	?
COC(=O)c1ccc(-n2c(C)cc(C(=O)CCl)c2C)cc1	?	?	i	?	12µM*	?
CC(C)Oc1ccc(CN2CCCC(CO)(Cc3ccc(F)cc3)C2)cc1 (stereo not drawn)	?	i	i	29µM*	5%	?
COC(=O)c1[nH]c2ccc(C)cc2c1NC(=O)CN1CCCC(C)(C)C1	-28%	21µM*	?	-24%	?	-6%[9.22 µM]
COc1ccc(C2C(C(C)=O)=C(O)C(=O)N2c2nccs2)c(OC)c1 (stereo not drawn)	10%	i	i	-2%	3%	21µM*
Oc1ccc(C2=NNC(=NCc3ccc4c(c3)OCO4)SC2)c(O)c1	21µM*	2.6µM*	7.3µM*	?	12µM*	15µM*
COc1ccc(F)c(CN2CCC(N3CCC(C(=O)N4CCOCC4)CC3)CC2)c1	0%	i	i	-2%	1%	-3%
